The source of these data is PubChem BioAssay.

A short description of test [1]: Wnt pathway potentiators raising nuclear beta-catenin – imaging, WNT3A-conditioned medium, mouse C2C12, NPC library, primary screen (AID 1117326). As to conditions: stronger effect = higher value.
The nature of test [2]: stimulators of insulin release from INS-1E, primary screen, cell-based, 5 mM glucose, NPC library (AID 1117329;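 active = compound raises insulin release from rat beta cells at 5 mM glucose, no numeric limit stated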). As to conditions: rat INS-1E insulin secretion, at 10 µM, stronger effect = higher value.
A short description of test [3]: inhibition of endothelial tube formation, primary screen, imaging, VEGF stimulated, CD31 staining, tube area, NPC library (AID 1117340;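 active = compound that reduces growth-factor-driven endothelial tube area in a mixed cell culture, no cutoff stated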). As to conditions: VEGF-stimulated ADSC/ECFC co-culture, at 10 µM, stronger effect = higher value.
A short description of test [4]: GLP1 release stimulators, primary, NCI-H716, NPC library (AID 1117341;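 active = compound raises GLP1 secretion from the human gut endocrine cells, with no numeric limit stated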). Particulars: NCI-H716 cells, at 10 µM, stronger effect = higher value.
Test [5] is described as follows: growth inhibition of GSK3B-pretreated HCT116 cells – cell-based, CellTiter-Glo, 0.2 to 20 µM (AID 1117336;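 active = compounds lowering colon cancer cell viability after pretreatment blocking the GSK3B kinase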). Particulars: HCT116 viability after GSK3B inhibitor, at 20 µM, stronger effect = higher value.
Test [6] can be described thus: HCT116 colon cancer cell growth inhibition, primary screen, CellTiter-Glo luminescence, NPC library (AID 1117342;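 active = compounds that lower survival of HCT116 colon cancer cells in the luminescence readout, no numeric limit stated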). Particulars: at 20 µM (top of the series).
The nature of test [7]: reduced SW480 viability measured with CellTiter-Glo, NPC library, primary (AID 1117343;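 active = compounds that lower viability of the colon cancer cells in the luminescence readout, with no numeric limit stated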). As to conditions: CellTiter-Glo luminescence; at 20 µM (top of the series).
Test [8] can be described thus: NPC library primary testing for decreased DLD-1 cell viability via CellTiter-Glo (AID 1117346;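 active = compounds that lower survival of DLD-1 colon cancer cells in the luminescence readout, no cutoff given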). As to conditions: DLD-1 viability, CellTiter-Glo luminescence; at 20 µM (top of the series).
Test [9] has as its target NAD(+) hydrolase SARM1 (Homo sapiens) (UniProt Q6SZW1). Nature of the test: blocking NAD cleavage by SARM1 SAM-TIR – cell lysate, NAD-Glo luminescence (AID 1508614;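 active = compound whose remaining NAD level is above about 45 nM, limit read from the data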;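 note: higher remaining NAD means stronger inhibition of SARM1 NADase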). As to conditions: SAM-TIR HEK293T lysate NADase, at 1 µM, stronger effect = higher value.
Test [10] can be described thus: P. berghei load reduction in hepatocytes – cell-based, HepG2, luciferase luminescence, HepG2 viability, primary screen (AID 624349; in the data active = parasite load remaining mostly below about 12%, no sharp cut-off; inactive = mostly above about 10%;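 note: 100% = mean of DMSO negative control wells on the same plate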). As to conditions: P. berghei liver stage in HepG2, luciferase luminescence, concentration not given here; parasite load remaining: stronger effect = lower value; viability: measured here: HepG2 viability without parasites.
A short description of test [11]: viability loss with induced miR-34 in A549 – imaging, A549 dox-inducible miR-34, nuclei and caspase counts, primary screen (AID 1347080;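 active = compounds whose cell count with miR-34 switched on is under 0.7 times the count with it off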). Particulars: A549 miR-34 inducible, Hoechst nuclei count, 48 h.
Test [12] in a line: MELAS cybrid and Rieske KO viability enhancers – cell-based, MELAS cybrids, Rieske KO mouse fibroblasts, CellTiter-Glo, primary screen (AID 1508586;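 active = mean z-score across replicates of 1.96 or higher in either the MELAS or the Rieske mutant cell line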;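 note: z relative to plate mean and SD of compound and empty wells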). As to conditions: low glucose.
In test [13] the target is 6-phosphogluconate dehydrogenase, decarboxylating (Homo sapiens) (UniProt P52209). Nature of the test: inhibition of human phosphogluconate dehydrogenase – biochemical, recombinant enzyme, NADPH absorbance, primary screen (AID 1159550;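 active = at least 20% inhibition of 6-phosphogluconate dehydrogenase activity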). As to conditions: recombinant 6PGD, NADPH absorbance 341 nm; at 10 µM; stronger effect = higher value.
Test [14] in a line: EMT-state selective cytotoxicity in co-culture – imaging, PC-3E GFP, TEM4-18 mCherry, primary screen (AID 1345086;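 active = compounds killing one labelled cell type while sparing the other, by normalised counts and ratio limits, not self-fluorescent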;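 note: cells exposed to compound for 72 h before imaging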;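 for red/green cell ratio (normalised): normalised mesenchymal count divided by normalised epithelial count so high means epithelial killing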). Particulars: PC-3E GFP / TEM4-18 mCherry co-culture, imaging cell counts, at 1 µM.
The mark [15] stands for this setting: stronger effect = lower value, cell number ratio, induced over uninduced.
[16] abbreviates: measured here: relative caspase fold change +Dox/-Dox.
Setting [17] is: measured here: total cells with miR-34 induction, stronger effect = lower value.
Setting [18] is: measured here: total cells without miR-34 induction.

“And” between values parts separate entries of the source, which are not always exact repeats. Identical values can stand only once. The source made the active and inactive calls. Cut-off read from the data, not from the text of the source, unless noted: active = nuclear beta-catenin stimulation mostly above about 4.2% (no sharp cut-off); inactive = mostly below about 10%.

Chain of 6-phosphogluconate dehydrogenase, decarboxylating (Homo sapiens) (P52209 whole entry, looked up): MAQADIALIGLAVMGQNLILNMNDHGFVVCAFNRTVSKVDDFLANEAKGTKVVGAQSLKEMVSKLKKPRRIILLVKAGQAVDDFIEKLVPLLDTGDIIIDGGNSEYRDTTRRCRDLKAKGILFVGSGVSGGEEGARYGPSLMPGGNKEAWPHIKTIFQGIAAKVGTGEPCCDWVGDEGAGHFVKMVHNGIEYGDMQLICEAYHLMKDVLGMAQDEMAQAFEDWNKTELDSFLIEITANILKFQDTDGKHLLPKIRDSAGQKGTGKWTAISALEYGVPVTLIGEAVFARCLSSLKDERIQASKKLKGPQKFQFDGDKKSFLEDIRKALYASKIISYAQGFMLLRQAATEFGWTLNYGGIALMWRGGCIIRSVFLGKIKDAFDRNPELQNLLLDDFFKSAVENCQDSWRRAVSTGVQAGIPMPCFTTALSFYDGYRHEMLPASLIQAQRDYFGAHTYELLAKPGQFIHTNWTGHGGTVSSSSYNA
Chain of NAD(+) hydrolase SARM1 (Homo sapiens) (Q6SZW1 whole entry, looked up): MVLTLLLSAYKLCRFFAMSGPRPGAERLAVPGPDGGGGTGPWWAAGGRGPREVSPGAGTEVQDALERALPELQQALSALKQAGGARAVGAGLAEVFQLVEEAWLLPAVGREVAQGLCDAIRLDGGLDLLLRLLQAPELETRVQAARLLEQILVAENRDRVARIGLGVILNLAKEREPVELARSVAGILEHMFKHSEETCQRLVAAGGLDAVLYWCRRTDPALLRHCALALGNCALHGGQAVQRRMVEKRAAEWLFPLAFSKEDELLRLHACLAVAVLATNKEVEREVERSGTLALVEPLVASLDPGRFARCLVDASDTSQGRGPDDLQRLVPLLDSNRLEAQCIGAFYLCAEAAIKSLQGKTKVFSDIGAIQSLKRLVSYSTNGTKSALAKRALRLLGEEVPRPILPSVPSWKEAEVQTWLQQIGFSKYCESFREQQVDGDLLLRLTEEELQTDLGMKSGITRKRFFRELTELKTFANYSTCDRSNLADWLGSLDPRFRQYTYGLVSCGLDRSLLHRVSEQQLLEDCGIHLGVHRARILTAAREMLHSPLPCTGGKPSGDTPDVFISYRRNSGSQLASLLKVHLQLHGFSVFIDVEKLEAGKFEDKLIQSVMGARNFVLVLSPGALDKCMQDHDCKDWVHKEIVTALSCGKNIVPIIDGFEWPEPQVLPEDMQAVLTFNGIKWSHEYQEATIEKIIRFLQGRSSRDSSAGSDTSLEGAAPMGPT

As to `CC[N+]1(CCOC(=O)C(O)(c2ccccc2)c2ccccc2)CCCCC1`, the nuclear beta-catenin stimulation was -0.3% (inactive) in test [1] (at 10 µM) and 0.7% in [1] (stimulation, at 2 µM). Also, the insulin secretion stimulation in [2] is -0.8% (inactive). The tube area decrease in [3] was 23.5% (inactive). Further, the GLP1 secretion stimulation in test [4] was 0.5% (inactive).

With `[N-]=[N+]=CC(=O)OC[C@H](N)C(=O)O`, the nuclear beta-catenin stimulation in test [1] (at 10 µM) was -2.7% (inactive); in test [1] (stimulation, at 2 µM), -2.4%. Besides, the insulin secretion stimulation in test [2] is -0.2% (inactive). The viability decrease in test [5] is 50.2% (active). For the same molecule, the tube area decrease in test [3] is 12.9% (inactive). In [4], the GLP1 secretion stimulation was -1.4% (inactive). Further, in test [6], the inhibition of viability was 77.9% (active). The values for the viability decrease (inhibition) in [7] and in [8] were 104% (active) and 57.8% (active), respectively. Also, the remaining NAD in test [9] was 10 nM (inactive).

For the molecule `COP(=S)(OC)Oc1cc(Cl)c(Cl)cc1Cl`, the parasite load remaining in test [10] was 48.6% (inactive). Also, the viability in test [10] worked out at 108%. Besides, the nuclear beta-catenin stimulation in [1] (at 10 µM) is 2.5% (inactive); in test [1] (stimulation, at 2 µM), -0.1%. The insulin secretion stimulation in test [2] was 2.1% (inactive). In addition, the viability decrease in test [5] is -23.4% (inactive). Also, the tube area decrease in test [3] was -3.6% (inactive). Besides, the GLP1 secretion stimulation in test [4] is 3.7% (inactive). In addition, in test [6], the inhibition of viability was 9.4% (inactive). In addition, the viability decrease (inhibition) in [7] is 32% (inactive); in [8], 15.4% (inactive). Moreover, the fold change in [11] (setting [15]) is 0.898 (inactive); in [11] (setting [16]), 3.75. Also, the values for the cell count in test [11] (setting [17]) and in test [11] (setting [18]) were 12000 and 13300, respectively.

With `CN(C)CCc1ccc(O)cc1`, the nuclear beta-catenin stimulation is -0.3% (inactive) in test [1] (at 10 µM) and 1.5% in test [1] (stimulation, at 2 µM). Besides, in test [2], the insulin secretion stimulation was -0.4% (inactive). The viability decrease in test [5] was 1.5% (inactive). In test [3], the tube area decrease was 4.1% (inactive). For the same molecule, in test [4], the GLP1 secretion stimulation was 1.1% (inactive). For the same molecule, the inhibition of viability in test [6] was 4.7% (inactive). Besides, the values for the viability decrease (inhibition) in [7] and in test [8] were 1.9% (inactive) and -0.4% (inactive), respectively. Further, the fold change in test [11] (setting [15]) is 0.908 (inactive); in test [11] (setting [16]) it was 0.849. Besides, the cell count in [11] (setting [17]) was 9070; in test [11] (setting [18]), 9990. Besides, the z-score in test [12] (MELAS cybrid survival, CellTiter-Glo 48 h, stronger effect = higher value) is -0.277 (inactive); in [12] (Rieske KO mouse fibroblast survival, CellTiter-Glo 72 h) it was 0.765.

Consider `CN[C@H]1C[C@@H](N)[C@H](O)[C@@H](O[C@@H]2O[C@H](CO)[C@H](O)[C@@H]3OC4(O[C@H]23)O[C@H]([C@@H](N)CO)[C@H](O)[C@@H](O)[C@H]4O)[C@@H]1O` (stereo partly specified), for which, in test [13], the inhibition is 14.7% (inactive).

As to `CN(C)C(=S)SSC(=S)N(C)C`, the parasite load remaining in [10] was 69.7% (inactive) and -0.72% (inactive). Further, in test [10], the viability is 84.1% and 106%. For the same molecule, the nuclear beta-catenin stimulation was 68.4% (active) in test [1] (at 10 µM) and 48.7% in test [1] (stimulation, at 2 µM). Moreover, in test [5], the viability decrease is 65% (active). Besides, in test [3], the tube area decrease was 39.3% (inactive). In addition, the inhibition of viability in [6] is 16.3% (inactive). Besides, the viability decrease (inhibition) in test [7] was 62.7% (active); in test [8], 59.7% (active). For the same molecule, in test [13], the inhibition is -10.3% (inactive). For the same molecule, the red/green cell ratio (normalised) in [14] (actives lie on both sides) was 1.29 (inactive). Moreover, the figures for the normalised cell number in test [14] (measured here: epithelial PC-3E GFP cell survival) and in test [14] (measured here: mesenchymal TEM4-18 mCherry cell survival) were 0.66 and 0.85, respectively. Further, the fold change in test [11] (stronger effect = lower value) is 0.701 (inactive); in test [11] (setting [16]) it was 4.9. The values for the cell count in [11] (setting [17]) and in [11] (setting [18]) were 7410 and 10600, respectively. In test [9], the remaining NAD is 48 nM (active).

For the molecule `Clc1ccc(Cl)cc1`, the inhibition in test [13] is 7.33% (inactive).

As to `COc1cccc2c1C(=O)c1c(O)c3c(c(O)c1C2=O)C[C@@](O)(C(=O)CO)CC3OC1CC(N2CCOC(OC)C2)C(O)C(C)O1` (stereo partly specified), the nuclear beta-catenin stimulation in test [1] (at 10 µM) is 13.6% (active); in [1] (stimulation, at 2 µM) it was 47.6%. In addition, the insulin secretion stimulation in test [2] was 1.1% (inactive). In addition, in [4], the GLP1 secretion stimulation is 7.5% (inactive).

With `CN[C@@H](Cc1c[nH]c2ccccc12)C(=O)O`, the inhibition in test [13] is 8.96% (inactive).

Regarding `COc1cc2c(cc1OC)[C@H]1C(=O)c3ccc4c(c3O[C@H]1CO2)C[C@@H](C(C)C)O4`, the inhibition in test [13] was -1.45% (inactive).

As to `C[C@]12CC[C@@H](OS(=O)(=O)O)C[C@@H]1CC[C@@H]1[C@@H]2CC[C@]2(C)C(=O)CC[C@@H]12`, the inhibition in test [13] is 5.35% (inactive).

`CCOC(=O)c1ccccc1C(=O)OCC`: the nuclear beta-catenin stimulation was -0.2% (inactive) in [1] (at 10 µM) and -0.3% in [1] (stimulation, at 2 µM). In addition, the insulin secretion stimulation in [2] was 2.85% (inactive). Besides, the GLP1 secretion stimulation in test [4] was 0.4% (inactive).
